Measurements from PMC7862700, “An all-to-all approach to the identification of sequence-specific readers for epigenetic DNA modifications on cytosine”.

Key:
Experiment in all cases: DAPPL (digital affinity profiling via proximity ligation, sequencing); 10 mM Tris-HCl pH 7.5, 50 mM NaCl, 1 mM DTT, 4% glycerol, room temperature, 30 min; GST-TFs on glutathione beads, 16-mer random dsDNA library, 0.1% formaldehyde crosslink after washing; high values mean tight binding
[1] = target: T1, FLI1 (Homo sapiens, UniProt Q01543 1-452); conditions: protein: recombinant; tags: N-terminal GST; dsDNA, one strand shown
T1 sequence: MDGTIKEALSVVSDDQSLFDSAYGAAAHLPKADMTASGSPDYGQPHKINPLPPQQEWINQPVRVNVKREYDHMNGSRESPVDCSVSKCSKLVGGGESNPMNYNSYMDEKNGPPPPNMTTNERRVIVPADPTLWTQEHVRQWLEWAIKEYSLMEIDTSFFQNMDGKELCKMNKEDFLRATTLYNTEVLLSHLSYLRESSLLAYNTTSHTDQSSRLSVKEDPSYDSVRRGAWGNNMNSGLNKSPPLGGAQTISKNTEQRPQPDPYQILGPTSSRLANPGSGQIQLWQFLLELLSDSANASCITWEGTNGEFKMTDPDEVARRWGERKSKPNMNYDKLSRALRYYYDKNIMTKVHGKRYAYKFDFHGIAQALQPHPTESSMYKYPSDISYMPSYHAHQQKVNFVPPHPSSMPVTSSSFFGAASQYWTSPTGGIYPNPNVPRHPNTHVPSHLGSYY
Outline: (§1)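 Pools of DNA-barcoded human transcription factors, expressed in yeast as GST fusions on glutathione beads and combined with a tag-only sample, were incubated with 200 nmole of a 16-mer random double-stranded DNA library. Incubation took 30 min at room temperature in Tris/NaCl/DTT/glycerol buffer and was followed by washing, 0.1% formaldehyde crosslinking, proximity ligation (BsaI/T4 ligase, 1 h, 37 °C), PCR amplification and sequencing on an Illumina NextSeq500. Binding signal is the ratio of a hexamer's read frequency for a factor to its frequency for the tag-only sample.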

[2] = target: T2, ELK1 (Homo sapiens, UniProt P19419 1-428); conditions: protein: recombinant; tags: N-terminal GST; dsDNA, one strand shown
T2 sequence: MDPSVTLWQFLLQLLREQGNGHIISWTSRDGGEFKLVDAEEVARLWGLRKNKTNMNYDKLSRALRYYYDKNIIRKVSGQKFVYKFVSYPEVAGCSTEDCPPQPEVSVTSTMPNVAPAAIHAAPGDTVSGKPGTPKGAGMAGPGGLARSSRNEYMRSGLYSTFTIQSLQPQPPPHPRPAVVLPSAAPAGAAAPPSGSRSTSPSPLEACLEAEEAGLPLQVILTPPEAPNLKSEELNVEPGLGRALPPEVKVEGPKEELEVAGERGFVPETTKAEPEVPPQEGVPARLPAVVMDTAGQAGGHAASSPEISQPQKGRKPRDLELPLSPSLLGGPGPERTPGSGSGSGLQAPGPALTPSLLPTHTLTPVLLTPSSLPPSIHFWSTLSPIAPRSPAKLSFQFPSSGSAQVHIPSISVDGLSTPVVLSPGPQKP
Outline: as §1

[3] = target: T3, GABPA (Homo sapiens, UniProt Q06546 1-454); conditions: protein: recombinant; tags: N-terminal GST; dsDNA, one strand shown
T3 sequence: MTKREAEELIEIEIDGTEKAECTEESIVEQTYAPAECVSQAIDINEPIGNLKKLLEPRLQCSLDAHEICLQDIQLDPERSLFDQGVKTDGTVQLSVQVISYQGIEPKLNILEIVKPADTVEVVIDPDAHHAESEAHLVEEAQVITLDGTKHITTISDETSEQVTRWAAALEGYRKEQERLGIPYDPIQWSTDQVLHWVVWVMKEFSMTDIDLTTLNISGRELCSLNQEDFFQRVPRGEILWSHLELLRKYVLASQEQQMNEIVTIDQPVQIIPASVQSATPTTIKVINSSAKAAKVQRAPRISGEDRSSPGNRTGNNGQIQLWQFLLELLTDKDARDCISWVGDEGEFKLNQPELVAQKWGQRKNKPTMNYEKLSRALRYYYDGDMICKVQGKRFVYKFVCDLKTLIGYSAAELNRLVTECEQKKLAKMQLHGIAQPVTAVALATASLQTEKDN
Outline: as §1

[4] = target: T4, ERG (Homo sapiens, UniProt P11308 1-479); conditions: protein: recombinant; tags: N-terminal GST; dsDNA, one strand shown
T4 sequence: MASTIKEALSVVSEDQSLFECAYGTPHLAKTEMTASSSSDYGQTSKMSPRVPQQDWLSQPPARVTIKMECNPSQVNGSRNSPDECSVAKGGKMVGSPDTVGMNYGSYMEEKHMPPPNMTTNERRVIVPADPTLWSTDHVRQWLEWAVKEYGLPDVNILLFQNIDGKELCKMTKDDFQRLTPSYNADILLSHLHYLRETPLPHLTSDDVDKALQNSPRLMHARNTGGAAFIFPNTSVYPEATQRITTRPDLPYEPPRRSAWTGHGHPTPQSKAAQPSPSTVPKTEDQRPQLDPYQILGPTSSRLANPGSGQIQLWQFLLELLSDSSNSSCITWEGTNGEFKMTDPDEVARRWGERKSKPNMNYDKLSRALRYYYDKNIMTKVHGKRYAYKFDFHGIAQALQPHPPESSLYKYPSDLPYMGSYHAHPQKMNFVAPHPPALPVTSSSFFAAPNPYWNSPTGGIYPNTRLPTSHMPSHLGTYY
Outline: as §1

[5] = target: ELF1 (Homo sapiens, UniProt P32519 1-619); conditions: protein: recombinant; tags: N-terminal GST; dsDNA, one strand shown
Chain of ELF1 (P32519 whole entry): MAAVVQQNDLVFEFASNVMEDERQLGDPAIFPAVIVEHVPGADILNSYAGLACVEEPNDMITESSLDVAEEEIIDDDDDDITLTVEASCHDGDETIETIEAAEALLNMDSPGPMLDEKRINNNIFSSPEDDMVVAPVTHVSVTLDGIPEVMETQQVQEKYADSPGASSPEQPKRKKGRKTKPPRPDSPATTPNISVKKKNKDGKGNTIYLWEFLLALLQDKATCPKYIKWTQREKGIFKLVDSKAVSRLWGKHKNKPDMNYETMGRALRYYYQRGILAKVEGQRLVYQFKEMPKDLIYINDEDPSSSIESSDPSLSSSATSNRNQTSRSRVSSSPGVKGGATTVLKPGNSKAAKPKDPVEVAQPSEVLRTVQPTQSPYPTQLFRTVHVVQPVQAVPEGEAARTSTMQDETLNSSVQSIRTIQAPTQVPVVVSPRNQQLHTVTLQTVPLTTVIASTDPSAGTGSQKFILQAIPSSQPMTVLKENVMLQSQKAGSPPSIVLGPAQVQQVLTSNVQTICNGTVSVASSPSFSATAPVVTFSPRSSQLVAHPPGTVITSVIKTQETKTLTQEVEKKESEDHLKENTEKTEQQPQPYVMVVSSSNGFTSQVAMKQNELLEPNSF
Outline: as §1

[6] = target: T5, EHF (Homo sapiens, UniProt Q9NZC4 1-300); conditions: protein: recombinant; tags: N-terminal GST; dsDNA, one strand shown
T5 sequence: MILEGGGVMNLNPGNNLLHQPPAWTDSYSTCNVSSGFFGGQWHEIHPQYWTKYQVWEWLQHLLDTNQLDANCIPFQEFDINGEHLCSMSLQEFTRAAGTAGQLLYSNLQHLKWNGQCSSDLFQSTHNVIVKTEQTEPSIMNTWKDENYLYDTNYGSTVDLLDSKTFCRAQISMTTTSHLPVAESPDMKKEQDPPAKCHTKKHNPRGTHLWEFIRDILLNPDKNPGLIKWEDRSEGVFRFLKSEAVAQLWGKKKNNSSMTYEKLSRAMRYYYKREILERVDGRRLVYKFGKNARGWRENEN
Outline: as §1

[7] = target: SPIB (Homo sapiens, UniProt Q01892 1-262); conditions: protein: recombinant; tags: N-terminal GST; dsDNA, one strand shown
Chain of SPIB (Q01892 whole entry): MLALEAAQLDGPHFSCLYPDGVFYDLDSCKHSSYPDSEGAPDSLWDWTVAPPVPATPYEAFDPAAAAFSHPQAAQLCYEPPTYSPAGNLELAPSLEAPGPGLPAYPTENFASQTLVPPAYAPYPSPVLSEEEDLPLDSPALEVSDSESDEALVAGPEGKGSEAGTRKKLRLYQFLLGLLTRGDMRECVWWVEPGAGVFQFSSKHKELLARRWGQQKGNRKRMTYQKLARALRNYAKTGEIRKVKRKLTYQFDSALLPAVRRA
Outline: as §1

[8] = target: T6, ELK3 (Homo sapiens, UniProt P41970 1-407); conditions: protein: recombinant; tags: N-terminal GST; dsDNA, one strand shown
T6 sequence: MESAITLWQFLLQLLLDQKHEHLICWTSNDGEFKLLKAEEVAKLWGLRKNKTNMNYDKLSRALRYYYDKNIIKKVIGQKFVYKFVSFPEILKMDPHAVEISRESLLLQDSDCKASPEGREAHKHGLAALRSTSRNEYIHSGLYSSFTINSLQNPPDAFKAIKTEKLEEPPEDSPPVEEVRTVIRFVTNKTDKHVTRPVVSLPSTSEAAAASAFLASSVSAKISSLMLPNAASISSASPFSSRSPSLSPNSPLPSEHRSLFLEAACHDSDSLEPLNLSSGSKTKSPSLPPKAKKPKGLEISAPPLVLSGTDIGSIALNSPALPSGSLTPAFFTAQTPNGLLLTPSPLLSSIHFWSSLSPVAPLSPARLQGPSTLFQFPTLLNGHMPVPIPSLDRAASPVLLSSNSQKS
Outline: as §1

[9] = target: T7, FEV (Homo sapiens, UniProt Q99581 1-238); conditions: protein: recombinant; tags: N-terminal GST; dsDNA, one strand shown
T7 sequence: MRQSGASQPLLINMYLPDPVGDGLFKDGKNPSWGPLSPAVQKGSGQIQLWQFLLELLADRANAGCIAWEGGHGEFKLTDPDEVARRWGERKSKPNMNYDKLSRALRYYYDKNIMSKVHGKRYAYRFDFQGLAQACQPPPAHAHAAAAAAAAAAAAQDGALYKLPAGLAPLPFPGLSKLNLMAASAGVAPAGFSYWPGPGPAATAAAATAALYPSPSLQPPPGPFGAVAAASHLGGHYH
Outline: as §1

[10] = target: ETV5 (Homo sapiens, UniProt P41161 1-510); conditions: protein: recombinant; tags: N-terminal GST; dsDNA, one strand shown
Chain of ETV5 (P41161 whole entry): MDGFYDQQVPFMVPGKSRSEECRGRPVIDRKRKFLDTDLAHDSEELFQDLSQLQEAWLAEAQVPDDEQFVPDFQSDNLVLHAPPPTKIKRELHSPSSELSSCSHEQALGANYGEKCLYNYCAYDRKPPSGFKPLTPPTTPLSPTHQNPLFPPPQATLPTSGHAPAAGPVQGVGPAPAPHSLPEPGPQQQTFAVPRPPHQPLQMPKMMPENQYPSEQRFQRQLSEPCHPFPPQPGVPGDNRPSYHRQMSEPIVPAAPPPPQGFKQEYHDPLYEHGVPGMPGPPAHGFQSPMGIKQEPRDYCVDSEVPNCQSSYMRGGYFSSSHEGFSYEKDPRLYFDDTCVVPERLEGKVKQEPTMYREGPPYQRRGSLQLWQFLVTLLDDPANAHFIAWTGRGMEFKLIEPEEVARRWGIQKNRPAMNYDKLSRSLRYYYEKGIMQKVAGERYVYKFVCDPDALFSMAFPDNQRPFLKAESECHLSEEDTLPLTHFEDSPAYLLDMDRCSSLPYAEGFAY
Outline: as §1

[11] = target: HSF1 (Homo sapiens, UniProt Q00613 1-529); conditions: protein: recombinant; tags: N-terminal GST; chain copies: 3; dsDNA, one strand shown
Chain of HSF1 (Q00613 whole entry): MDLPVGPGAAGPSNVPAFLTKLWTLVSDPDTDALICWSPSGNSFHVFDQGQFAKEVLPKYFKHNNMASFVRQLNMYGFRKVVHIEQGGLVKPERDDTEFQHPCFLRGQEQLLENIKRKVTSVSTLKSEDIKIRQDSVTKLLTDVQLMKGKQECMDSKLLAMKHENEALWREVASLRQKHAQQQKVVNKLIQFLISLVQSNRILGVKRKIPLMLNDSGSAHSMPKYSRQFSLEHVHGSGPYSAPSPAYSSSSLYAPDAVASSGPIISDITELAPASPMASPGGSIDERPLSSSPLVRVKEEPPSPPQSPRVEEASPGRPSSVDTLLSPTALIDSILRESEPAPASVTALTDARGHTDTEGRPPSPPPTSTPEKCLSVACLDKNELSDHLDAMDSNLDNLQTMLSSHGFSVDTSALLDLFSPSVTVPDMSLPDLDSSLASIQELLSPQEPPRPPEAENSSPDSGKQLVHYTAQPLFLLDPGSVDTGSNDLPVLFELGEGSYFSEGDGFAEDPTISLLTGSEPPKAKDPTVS
Outline: as §1

[12] = target: T8, SPIC (Homo sapiens, UniProt Q8N5J4 1-248); conditions: protein: recombinant; tags: N-terminal GST; dsDNA, one strand shown
T8 sequence: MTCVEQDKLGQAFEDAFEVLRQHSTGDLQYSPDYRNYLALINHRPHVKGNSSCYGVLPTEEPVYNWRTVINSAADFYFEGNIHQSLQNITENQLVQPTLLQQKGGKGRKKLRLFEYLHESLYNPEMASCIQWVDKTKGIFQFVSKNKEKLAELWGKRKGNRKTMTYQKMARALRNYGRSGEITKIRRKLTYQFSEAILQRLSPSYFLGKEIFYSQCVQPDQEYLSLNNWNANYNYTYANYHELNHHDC
Outline: as §1

[13] = target: ELF4 (Homo sapiens, UniProt Q99607 1-663); conditions: protein: recombinant; tags: N-terminal GST; dsDNA, one strand shown
Chain of ELF4 (Q99607 whole entry): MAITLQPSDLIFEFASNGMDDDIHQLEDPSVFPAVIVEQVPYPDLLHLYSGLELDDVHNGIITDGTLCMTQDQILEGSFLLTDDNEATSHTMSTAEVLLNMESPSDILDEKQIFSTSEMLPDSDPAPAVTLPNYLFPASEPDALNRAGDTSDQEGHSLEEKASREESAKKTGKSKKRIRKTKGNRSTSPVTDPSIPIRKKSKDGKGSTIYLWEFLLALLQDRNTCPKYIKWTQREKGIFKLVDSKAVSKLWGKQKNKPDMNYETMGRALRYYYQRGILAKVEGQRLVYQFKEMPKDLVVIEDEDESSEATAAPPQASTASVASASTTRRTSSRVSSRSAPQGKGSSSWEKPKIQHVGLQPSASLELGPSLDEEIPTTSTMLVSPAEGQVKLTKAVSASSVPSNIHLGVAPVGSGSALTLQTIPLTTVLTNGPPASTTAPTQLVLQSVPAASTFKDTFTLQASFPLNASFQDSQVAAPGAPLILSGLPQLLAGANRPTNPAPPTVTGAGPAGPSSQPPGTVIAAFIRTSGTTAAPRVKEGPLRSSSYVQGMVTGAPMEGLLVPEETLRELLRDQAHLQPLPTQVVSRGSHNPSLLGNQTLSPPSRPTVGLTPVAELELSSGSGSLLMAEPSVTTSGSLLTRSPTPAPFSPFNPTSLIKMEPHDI
Outline: as §1

[14] = target: T9, ELK4 (Homo sapiens, UniProt P28324-2 1-405); conditions: protein: recombinant; tags: N-terminal GST; dsDNA, one strand shown
T9 sequence: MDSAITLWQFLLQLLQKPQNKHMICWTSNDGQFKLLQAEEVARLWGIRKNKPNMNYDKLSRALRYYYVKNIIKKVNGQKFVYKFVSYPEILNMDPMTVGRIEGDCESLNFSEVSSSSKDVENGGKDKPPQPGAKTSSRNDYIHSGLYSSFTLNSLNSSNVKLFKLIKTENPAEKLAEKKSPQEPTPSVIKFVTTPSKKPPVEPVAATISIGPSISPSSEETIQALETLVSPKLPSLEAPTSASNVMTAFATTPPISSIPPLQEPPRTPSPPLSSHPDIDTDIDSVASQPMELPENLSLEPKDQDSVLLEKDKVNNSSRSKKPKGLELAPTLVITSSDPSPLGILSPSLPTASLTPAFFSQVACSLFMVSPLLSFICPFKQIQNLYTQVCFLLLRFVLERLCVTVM
Outline: as §1

[15] = target: T10, ETV2 (Homo sapiens, UniProt O00321 1-342); conditions: protein: recombinant; tags: N-terminal GST; dsDNA, one strand shown
T10 sequence: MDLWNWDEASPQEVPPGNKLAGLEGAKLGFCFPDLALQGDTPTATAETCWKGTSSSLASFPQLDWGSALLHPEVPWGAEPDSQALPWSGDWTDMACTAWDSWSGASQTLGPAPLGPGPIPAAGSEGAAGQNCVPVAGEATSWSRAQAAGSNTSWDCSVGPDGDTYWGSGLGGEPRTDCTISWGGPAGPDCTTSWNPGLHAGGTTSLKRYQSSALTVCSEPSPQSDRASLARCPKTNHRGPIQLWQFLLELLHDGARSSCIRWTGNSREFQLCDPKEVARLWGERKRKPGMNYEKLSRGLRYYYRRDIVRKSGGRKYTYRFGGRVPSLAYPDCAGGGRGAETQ
Outline: as §1

[16] = target: T11, ELF3 (Homo sapiens, UniProt P78545 1-371); conditions: protein: recombinant; tags: N-terminal GST; dsDNA, one strand shown
T11 sequence: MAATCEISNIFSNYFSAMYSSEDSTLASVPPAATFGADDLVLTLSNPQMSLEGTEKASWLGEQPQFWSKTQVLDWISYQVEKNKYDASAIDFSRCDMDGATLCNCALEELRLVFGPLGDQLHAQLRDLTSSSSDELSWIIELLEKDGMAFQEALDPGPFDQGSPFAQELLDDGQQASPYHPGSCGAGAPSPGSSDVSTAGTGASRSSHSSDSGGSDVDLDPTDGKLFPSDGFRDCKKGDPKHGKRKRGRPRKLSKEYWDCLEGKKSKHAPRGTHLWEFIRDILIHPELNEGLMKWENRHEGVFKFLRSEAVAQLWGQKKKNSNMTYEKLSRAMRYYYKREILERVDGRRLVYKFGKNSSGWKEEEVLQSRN
Outline: as §1

[17] = target: CRX (Homo sapiens, UniProt O43186 1-299); conditions: protein: recombinant; tags: N-terminal GST; dsDNA, one strand shown
Chain of CRX (O43186 whole entry): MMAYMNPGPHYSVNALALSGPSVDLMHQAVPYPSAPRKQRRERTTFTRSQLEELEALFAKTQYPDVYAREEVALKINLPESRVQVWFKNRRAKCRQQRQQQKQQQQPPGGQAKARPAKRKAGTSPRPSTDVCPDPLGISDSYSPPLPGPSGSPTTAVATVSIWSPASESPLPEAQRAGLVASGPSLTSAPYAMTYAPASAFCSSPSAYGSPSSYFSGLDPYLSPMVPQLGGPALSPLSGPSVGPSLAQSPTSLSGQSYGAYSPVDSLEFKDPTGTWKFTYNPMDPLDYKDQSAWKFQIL
Outline: as §1

[18] = target: ETV1 (Homo sapiens, UniProt P50549 1-477); conditions: protein: recombinant; tags: N-terminal GST; dsDNA, one strand shown
Chain of ETV1 (P50549 whole entry): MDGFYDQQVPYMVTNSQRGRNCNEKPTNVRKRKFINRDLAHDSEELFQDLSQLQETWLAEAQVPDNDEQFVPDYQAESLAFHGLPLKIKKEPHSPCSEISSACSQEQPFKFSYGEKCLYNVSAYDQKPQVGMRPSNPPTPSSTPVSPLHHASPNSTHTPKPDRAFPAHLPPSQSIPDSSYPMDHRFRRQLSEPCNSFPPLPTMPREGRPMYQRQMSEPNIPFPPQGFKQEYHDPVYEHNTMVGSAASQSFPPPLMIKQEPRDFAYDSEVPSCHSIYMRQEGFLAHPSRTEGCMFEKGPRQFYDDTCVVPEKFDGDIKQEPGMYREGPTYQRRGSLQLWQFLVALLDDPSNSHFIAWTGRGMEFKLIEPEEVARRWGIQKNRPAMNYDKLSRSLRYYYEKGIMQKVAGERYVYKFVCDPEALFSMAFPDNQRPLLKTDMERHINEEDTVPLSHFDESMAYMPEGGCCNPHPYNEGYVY
Outline: as §1

GATATT
binding signal [1]: 1.11 fold enrichment (6-mer frequency, TF over GST control)
binding signal [2]: 1.17 fold enrichment (6-mer frequency, TF over GST control)
binding signal [3]: 1.06 fold enrichment (6-mer frequency, TF over GST control)
binding signal [4]: 1.12 fold enrichment (6-mer frequency, TF over GST control)
binding signal [5]: 1.13 fold enrichment (6-mer frequency, TF over GST control)
binding signal [6]: 1.12 fold enrichment (6-mer frequency, TF over GST control)
binding signal [7]: 1.13 fold enrichment (6-mer frequency, TF over GST control)
binding signal [8]: 1 fold enrichment (6-mer frequency, TF over GST control)
binding signal [9]: 1.04 fold enrichment (6-mer frequency, TF over GST control)
binding signal [10]: 1.14 fold enrichment (6-mer frequency, TF over GST control)
binding signal [11]: 1.18 fold enrichment (6-mer frequency, TF over GST control)
binding signal [12]: 1.12 fold enrichment (6-mer frequency, TF over GST control)
binding signal [13]: 1.12 fold enrichment (6-mer frequency, TF over GST control)
binding signal [14]: 1.15 fold enrichment (6-mer frequency, TF over GST control)
binding signal [15]: 1.24 fold enrichment (6-mer frequency, TF over GST control)
binding signal [16]: 1.07 fold enrichment (6-mer frequency, TF over GST control)
binding signal [17]: 1.31 fold enrichment (6-mer frequency, TF over GST control)
binding signal [18]: 1.1 fold enrichment (6-mer frequency, TF over GST control)
